Bioassay records from PubChem BioAssay.
MEP2-GFP yeast: yeast TOR pathway MEP2-GFP modulation; S. cerevisiae MEP2-GFP strain, flow cytometry GFP, 3 h; 100% = DMSO control level; GFP response vs DMSO, % at 10 µM; hit rate 0.51% among 330,000;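 active = GFP response versus DMSO above a set limit, roughly screen mean plus 3 SD, cut at about 180% in these data; inconclusive = fewer than 70 cells counted for a yeast strain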;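 also: median GFP fluorescence of the barcode-gated MEP2-GFP cells per well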
AGP1-GFP MLPCN: alters AGP1-GFP fluorescence in TOR pathway yeast screen; AID 2066; S. cerevisiae AGP1-GFP multiplex flow cytometry, 3 h; GFP as percent of DMSO wells; GFP response vs DMSO, % at 10 µM; hit rate 0.02% among 320,000;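 active = GFP response relative to DMSO above a set limit, near screen average plus 3 SD, cut at about 150% in these data; inconclusive = fewer than 70 cells counted for the yeast strain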;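 also: median GFP channel fluorescence of the gated AGP1 strain per well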
LAP4-GFP MLPCN: alters LAP4-GFP fluorescence in TOR pathway yeast screen. S. cerevisiae LAP4-GFP multiplex, flow cytometry GFP, 3 h; median GFP as percent of DMSO wells. GFP response vs DMSO, % at 10 µM. hit rate 0.34% among 320,000;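 active = GFP response vs DMSO above a set limit, about the screen mean plus 3 SD, cut at about 150% in these data; inconclusive = under 70 cell events counted for the yeast strain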
CIT2-GFP yeast: modulators of TOR pathway CIT2-GFP in S. cerevisiae | S. cerevisiae CIT2-GFP strain, flow cytometry, 3 h; 100 means same as DMSO wells | GFP response vs DMSO, % at 10 µM | hit rate 0.065% among 320,000 | AID 2029;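 active = GFP response relative to DMSO above a set limit, near the screen mean plus 3 SD, cut at about 150% in these data; inconclusive = Fewer than 70 cells measured for a yeast strain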;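 also: ratio of well median GFP fluorescence to mean of DMSO wells on the plate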
RPL19A TOR yeast: alters RPL19A-GFP fluorescence in TOR pathway yeast screen; S. cerevisiae RPL19A-GFP strain, flow cytometry, 3 h; active compounds read low; percent response vs DMSO, % at 10 µM; hit rate 0.3% among 330,000;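 active = percent response vs DMSO below 50%; inconclusive = fewer than 70 events counted for the yeast strain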;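 also: median channel GFP fluorescence of the barcoded RPL19A-GFP strain; ratio of sample median GFP to plate DMSO average so 100% = DMSO; lower means less RPL19A-GFP as with rapamycin TOR inhibition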
Starred values were filed as active, the others as inactive; ? = inconclusive; / = no result shown; + = active, no number; [ ] = dose if it differs, or a comment. Only some compounds are listed: those with a hit (about 0.93% of all), similar ones and a draw of the others.

SMILES	MEP2-GFP yeast	AGP1-GFP MLPCN	LAP4-GFP MLPCN	CIT2-GFP yeast	RPL19A TOR yeast
CC(=O)Nc1ccc(NC(=O)Cc2sc(C)nc2-c2ccc(C)cc2)cc1	100	109	99	100	102
CCOc1ccc(OCc2ccc(C(=O)N/N=C(\C)c3ccccn3)cc2)cc1	110	93	138	105	91
COc1ccc(-c2cc3nc4n(c(=O)c3s2)CCCCC4)cc1	94	93	121	84	95
Fc1ccc(CNc2ncccn2)cc1	190*[may fluoresce violet]	?	60	?	30*[may fluoresce violet]
CSc1cccc(NC(=O)C2CCCN(S(=O)(=O)c3ccc(F)cc3)C2)c1 (stereo unspecified)	105	109	103	96	105
Clc1ccccc1Nc1nc(-c2cccnc2)cs1	210*[may fluoresce violet]	?	82	?	43*[may fluoresce violet]
O=C(NCCc1ccccc1)c1ccc(CS(=O)(=O)c2ccc(Br)cc2)o1	159	?	80	?	20*[may fluoresce violet]
O=C(Nc1nc(-c2ccccn2)cs1)c1ccc(Br)s1	114	17	197*[may fluoresce violet]	?	57
O=C1CC(c2ccccc2)c2cc(O)ccc2O1 (stereo unspecified)	103	101	101	108	104
COc1ccccc1CNC(=O)CNC(=O)[C@@H]1Cc2ccccc2CN1	127	16	81	?	31*[may fluoresce violet]
O=C(CN1CCN(S(=O)(=O)c2cccc(F)c2)CC1)Nc1ccnn1C1CCCC1	94	93	89	92	93
COc1ccc(Cl)cc1NC(=O)CN(C)C(=O)/C=C/c1ccco1	100	95	103	95	104
CC(C)CN=Cc1c(O)c([N+](=O)[O-])cc2oc3c(c12)CCCC3	134	125	173*	119	107
Cc1cccn2c(=O)c3cc(C(=O)NCCc4ccccc4)c(=N)n(CCCn4ccnc4)c3nc12	208*	/	84	95	51
COc1ccc(-c2[nH]ncc2CN(CCO)Cc2cccs2)c(F)c1	198*	103	129	118	102
Nc1nc(Nc2cccc(F)c2)nc(NCCO)c1[N+](=O)[O-]	98	106	106	103	97
O=c1[nH]ncc2c3ccccc3n(Cc3ccc(F)cc3)c12	235*[may fluoresce violet]	?	62	?	61
CCOc1ccc2nc(N3CCCC(C(=O)NCCCN4CC(C)CC(C)C4)C3)sc2c1 (stereo unspecified)	100	104	102	110	99
COc1cc(NC(=O)c2ccc(Br)cc2)ccc1NC(=O)c1cc2ccccc2o1	110	79	88	86	103
C/C(CC(=O)NCc1ccccc1Cl)=N/NC(=O)c1ccccn1	103	99	98	109	107
CC(C)c1nnc(SCC(=O)N2CCc3ccccc32)n1C	166	/	156*	126	108
CCN(Cc1ccccc1)S(=O)(=O)c1ccc(C(=O)Nc2nnc(C)o2)cc1	104	101	188*	92	94
CCOC(=O)Cc1n[nH]c(=O)c2ccccc12	93	104	97	101	96
CNc1nc2ccccc2n1CC(=O)c1ccccc1	107	77	102	84	107
CC1C(=O)N(Cc2cccc(F)c2)c2ccccc2N1C(=O)c1ccccc1 (stereo unspecified)	263*[may fluoresce violet]	?	97	?	63
O=C(/C=C/c1ccccc1)C1=C(O)C(=O)N(CCO)C1c1cccc([N+](=O)[O-])c1 (stereo unspecified)	639*	48	107	105	59
Cc1cc(=O)oc2c(CN3CCCC3)c(O)ccc12	659*[may fluoresce violet]	?	68	?	42*[may fluoresce violet]
COc1ccc(NC(=O)CCC(=O)NCCO)cc1	291*[may fluoresce violet]	22	102	?	59
CC(C)C[C@@]12C(=O)N(c3cccc(F)c3)C(=O)N1[C@H](c1ccc(F)cc1)[C@@H]1C(=O)N(C3CCCCC3)C(=O)[C@@H]12	95	80	127	67	95
